Among the data in PubChem BioAssay (NCI) are growth values, retold here.

The panel holds about 83,000 compounds, 20% with a hit somewhere; the sample as a whole holds those more often.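 Activity criterion: percent growth below 10, measured after cells in 96-well plates were exposed to a single compound concentration for 48 hours.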 A number with no mark means an inactive call. Activity calls are given as the source filed them.

Some test systems named below: HCT-15 colon; HT29 colon; SNB-75 CNS; SNB-19 CNS; U251 CNS; PC-3 prostate; SK-MEL-5 melanoma; UACC-62 melanoma; LOX IMVI melanoma; SK-MEL-28 melanoma; SK-MEL-2 melanoma; EKVX NSCLC; SN12C renal; UO-31 renal; ACHN renal; CAKI-1 renal; CCRF-CEM leukemia; MOLT-4 leukemia; TK-10 renal; A498 renal.
Assay in all cases: NCI-60 one-dose screen, 48 h (100 = growth as untreated, 0 = no growth, -100 = all killed)
Settings in all cases: 10 µM unless noted

Consider `CCOC(=O)n1ccn(C)c1=S`, for which the growth with HCT-15 colon is 104%; in the assay with HT29 colon, 96.2%; with SNB-75 CNS, 104%; in the assay with SNB-19 CNS, 110%; with U251 CNS, 100%; in the assay with PC-3 prostate, 91%. In addition, the growth in the assay on SK-MEL-5 melanoma is 109%; in the assay with UACC-62 melanoma, 108%; with LOX IMVI melanoma, 105%; in the assay with SK-MEL-28 melanoma it was 108%; in the assay with SK-MEL-2 melanoma, 97.8%; with EKVX NSCLC, 100%. Moreover, the growth was 105% in the assay with SN12C renal; 80.7% with UO-31 renal; 99.3% in the assay with ACHN renal; 95.4% in the assay with CAKI-1 renal; 98% in the assay on CCRF-CEM leukemia; 103% with MOLT-4 leukemia.

On to `CC(C)(C)CC(C)(C)NC(=O)Nc1ncccc1OCc1ccccc1`, for which the growth is 86.2% in the assay on HCT-15 colon; 80.9% with HT29 colon; 91.5% with SNB-75 CNS; 95.9% with SNB-19 CNS; 82.4% with PC-3 prostate; 92.8% with SK-MEL-5 melanoma. For the same compound, the growth in the assay with UACC-62 melanoma is 81.4%; in the assay with LOX IMVI melanoma, 90.7%; with SK-MEL-28 melanoma, 103%; in the assay on SK-MEL-2 melanoma, 83.5%; in the assay on EKVX NSCLC, 93.3%; in the assay with SN12C renal, 89.5%. Moreover, the growth in the assay with UO-31 renal is 73.9%; in the assay with TK-10 renal, 96.3%; with ACHN renal it was 94.4%; in the assay on CAKI-1 renal, 80.2%; with A498 renal, 92.7%; with MOLT-4 leukemia, 89.1%.

With `CSc1nc2ccccc2cc1/C=[N+](\[O-])c1ccccc1`, the growth in the assay on HCT-15 colon is 18.7%; with HT29 colon, 80.2%; in the assay on SNB-75 CNS it was 67.3%; in the assay on SNB-19 CNS, 72.9%; with PC-3 prostate it was 40.9%; in the assay with SK-MEL-5 melanoma, 52.5%. Besides, the growth with UACC-62 melanoma is 51.5%; with LOX IMVI melanoma, 38.1%; in the assay with SK-MEL-28 melanoma, 93.8%; with SK-MEL-2 melanoma it was 95.5%; with EKVX NSCLC it was 79.5%; with SN12C renal, 45.2%. The growth is 42.8% with UO-31 renal; 98% in the assay with TK-10 renal; 80% in the assay with ACHN renal; 80.8% in the assay with CAKI-1 renal; 102% with A498 renal; 10.5% in the assay on CCRF-CEM leukemia. The growth with MOLT-4 leukemia was 22%.

Take `COc1cc2nc3cc([N+](=O)[O-])ccc3c(NCCNCC(C)O)c2cc1OC` (configuration not stated): the growth in the assay with HCT-15 colon is 23.4%; with HT29 colon, 2.64% (active); in the assay with SNB-75 CNS, -59.9% (active); with SNB-19 CNS, -10.4% (active); in the assay on PC-3 prostate, -38.6% (active); in the assay on SK-MEL-5 melanoma, -82.4% (active). The growth was -56.8% (active) with UACC-62 melanoma; -35.7% (active) in the assay with LOX IMVI melanoma; -20% (active) in the assay on SK-MEL-28 melanoma; -29.6% (active) in the assay with SK-MEL-2 melanoma; 9.5% (active) in the assay on EKVX NSCLC; -16.2% (active) in the assay on SN12C renal. For the same compound, the growth is 28.6% with UO-31 renal; 14.3% in the assay with TK-10 renal; 2.74% (active) in the assay with ACHN renal; 18.6% in the assay with CAKI-1 renal; -34% (active) with A498 renal; -6.35% (active) in the assay on CCRF-CEM leukemia. Also, the growth with MOLT-4 leukemia was -0.334% (active).

Consider `CN1CCN(C(=O)c2ccc(NC(=O)c3cc4c(nn3)NCCN4Cc3cc(Cl)ccc3Cl)cc2)CC1`, for which the growth was 68% with HCT-15 colon; 63.2% in the assay on HT29 colon; 79.4% in the assay with SNB-75 CNS; 92.2% in the assay with SNB-19 CNS; 71.1% in the assay with PC-3 prostate; 75.2% with SK-MEL-5 melanoma. The growth in the assay on UACC-62 melanoma is 92.5%; with LOX IMVI melanoma, 59.4%; with SK-MEL-28 melanoma, 89%; with SK-MEL-2 melanoma, 78.8%; in the assay on EKVX NSCLC it was 85.8%; in the assay with SN12C renal it was 74.9%. The growth in the assay with UO-31 renal was 60.5%; in the assay with TK-10 renal, 92.1%; with ACHN renal, 75.1%; in the assay with CAKI-1 renal it was 75.1%; with A498 renal, 43.7%; in the assay on CCRF-CEM leukemia, 42%. In addition, the growth in the assay on MOLT-4 leukemia is 39.6%.

Turning to `C#CCOc1cccc(Nc2ncnc3cc(NC(=O)C=C)ccc23)c1`, the growth in the assay on HCT-15 colon is 7.73% (active); in the assay with HT29 colon it was 1.75% (active); with SNB-75 CNS it was 24.7%; in the assay on SNB-19 CNS, 33.8%; in the assay with PC-3 prostate it was 24.2%; in the assay on SK-MEL-5 melanoma, 8.74% (active). The growth with UACC-62 melanoma was 9.66% (active); in the assay on LOX IMVI melanoma, 3.54% (active); in the assay with SK-MEL-28 melanoma, 49%; with SK-MEL-2 melanoma it was 25.3%; with EKVX NSCLC, 32.5%; in the assay on SN12C renal, 13.2%. Further, the growth in the assay on UO-31 renal is 16.8%; in the assay with TK-10 renal it was -12.6% (active); with ACHN renal, 17.2%; with CAKI-1 renal, 16%; in the assay with A498 renal, 26.8%; in the assay with CCRF-CEM leukemia it was 2.9% (active). Also, in the assay with MOLT-4 leukemia, the growth was 7.88% (active).

Turning to `CCN(CC)CCn1c2ccc(O)cc2c2sc3cc(O)ccc3c(=O)c21`, the growth is 29.1% in the assay on HCT-15 colon; 27.1% in the assay on HT29 colon; 76.1% in the assay on SNB-75 CNS; 23.4% in the assay on SNB-19 CNS; 31.5% in the assay on PC-3 prostate; 60.7% in the assay with SK-MEL-5 melanoma. The growth in the assay on UACC-62 melanoma is 39.4%; in the assay on LOX IMVI melanoma it was 8.55% (active); with SK-MEL-28 melanoma, 54.5%; with SK-MEL-2 melanoma, 57.9%; in the assay on EKVX NSCLC it was 48.8%; with SN12C renal, 20.9%. The growth is 26% in the assay on UO-31 renal; 64.9% with TK-10 renal; 3.32% (active) in the assay with ACHN renal; 43.5% in the assay on CAKI-1 renal; 41.6% in the assay with A498 renal; 9.25% (active) in the assay on MOLT-4 leukemia.

Take `Cn1ccc(=O)c(C(=O)Nc2nsc3ccc([N+](=O)[O-])cc23)c1`: the growth is 54.9% with HCT-15 colon; 68.2% with HT29 colon; 72.1% with SNB-75 CNS; 91.3% in the assay on SNB-19 CNS; 56.8% in the assay with PC-3 prostate; 87.4% in the assay on SK-MEL-5 melanoma. Moreover, the growth in the assay with UACC-62 melanoma was 32.6%; in the assay on LOX IMVI melanoma, 51.3%; in the assay with SK-MEL-28 melanoma, 78.3%; with SK-MEL-2 melanoma, 55.7%; with EKVX NSCLC, 81.7%; in the assay on SN12C renal, 75.3%. For the same compound, the growth in the assay on UO-31 renal was 28.1%; with ACHN renal, 32.6%; in the assay on CAKI-1 renal, 6.88% (active); in the assay on A498 renal, 31.9%; in the assay on CCRF-CEM leukemia, 82.7%; in the assay with MOLT-4 leukemia, 83.4%.

As for `COc1cc2ncnc(Nc3ccc(F)c(Cl)c3)c2cc1OCC(=O)N1CCN(c2ccccc2)CC1`, the growth in the assay with HCT-15 colon is 90.7%; with HT29 colon, 90.4%; in the assay with SNB-75 CNS it was 83.7%; in the assay on SNB-19 CNS, 85.9%; with PC-3 prostate it was 90.6%; in the assay with SK-MEL-5 melanoma, 95%. Also, the growth is 92.8% in the assay on UACC-62 melanoma; 93.7% in the assay on LOX IMVI melanoma; 113% with SK-MEL-28 melanoma; 102% with SK-MEL-2 melanoma; 77.6% in the assay with EKVX NSCLC; 80.4% with SN12C renal. In addition, the growth is 46.5% in the assay with UO-31 renal; 42.4% in the assay with TK-10 renal; 50.6% with ACHN renal; 50.6% in the assay with CAKI-1 renal; 61.2% in the assay with A498 renal; 103% with CCRF-CEM leukemia. Also, the growth with MOLT-4 leukemia is 90.3%.
